# About 960 (1.5%) of roughly 66,000 compounds showed an effect of 50% or more. Shown is part of a subset that was picked to be rich in strong results.
# Test system: Trypanosoma brucei
# Test: Trypanosoma brucei 72 hour study
# Assay type: functional, organism-based
# Parameters: scale not given: in the data most compounds retested in dose-response had high values
compound,measurement,setting,value
Clc1cc(NCc2ccncc2)nc2[nH]ccc12,Percent Effect,"30 µM, 30.03 µM",-24.9%
COc1ccc(CCNC(=O)C2CCC(Cn3cnnn3)CC2)cc1 (stereo not drawn),Percent Effect,"30 µM, 30.03 µM",42.94%
COc1ccccc1CCNC(=O)C1CCC(Cn2cnnn2)CC1 (stereo not drawn),Percent Effect,"30 µM, 30.03 µM",-33.08%
O=C(NCCc1ccccc1)C1CCC(Cn2cnnn2)CC1 (stereo not drawn),Percent Effect,"30 µM, 30.03 µM",56%
Cl.Clc1ccccc1CN1CCc2nc(C3CCNCC3)ncc2C1,Percent Effect,"30.3 µM, […]",9.906%
O=C(NCCCOCC1CC1)Nc1ccc(-n2cncn2)c(F)c1,Percent Effect,10 µM,-25.61%
CN(C(=O)NC1CC1)C1CCN(c2ccc(Cl)cc2)CC1,Percent Effect,"30 µM, 30.03 µM",-50.01%
CC(=O)c1ccc(N2CCN(C(=O)NC(C)c3ccc(C)o3)CC2)cc1 (stereo not drawn),Percent Effect,"30 µM, 30.03 µM",19.85%
CC(C)NC(=O)[C@H](C)NC(=O)N1CCN(c2ccc(Cl)cc2)CC1,Percent Effect,"30 µM, 30.03 µM",36.61%
CC(C)NC(=O)[C@@H](NC(=O)N1CCN(c2ccc(Cl)cc2)CC1)C(C)C,Percent Effect,"30 µM, 30.03 µM",72.09%
CNS(=O)(=O)c1ccccc1N1CCN(C(=O)NC(C)C)CC1,Percent Effect,"30 µM, 30.03 µM",-6.64%
CC(C)C(NC(=O)N1CCN(c2ccc(Cl)cc2)CC1)C(=O)NC1CC1 (stereo not drawn),Percent Effect,"30 µM, 30.03 µM",53.99%
CC(C)NC(=O)C(NC(=O)N1CCN(c2ccc(Cl)cc2)CC1)C(C)C (stereo not drawn),Percent Effect,"30 µM, 30.03 µM",55.67%
CC(C)NC(=O)C(C)NC(=O)N1CCN(c2ccc(Cl)cc2)CC1 (stereo not drawn),Percent Effect,"30 µM, 30.03 µM",51.3%
Cn1cc(NC(=O)CNC(=O)N2CCN(c3ccc(Cl)cc3)CC2)cn1,Percent Effect,"30.3 µM, […]",4.499%
CC(NC(=O)N1CCN(c2ccc(Cl)cc2)CC1)C(=O)N1CCSCC1 (stereo not drawn),Percent Effect,"30 µM, 30.03 µM",25.8%
C[C@H](NC(=O)N1CCN(c2ccc(Cl)cc2)CC1)C(=O)N1CCSCC1,Percent Effect,"30 µM, 30.03 µM",-37.38%
CC(C)[C@H](NC(=O)N1CCN(c2ccc(Cl)cc2)CC1)C(=O)NC1CC1,Percent Effect,"30 µM, 30.03 µM",-23.38%
Cn1nc(C(=O)N2CCOCC2)cc1C(=O)Nc1c(Cl)cccc1Cl,Percent Effect,"30 µM, 30.03 µM",-27.89%
CCn1ccnc1CN1CCCC(CO)(Cc2cccc(OC)c2)C1 (stereo not drawn),Percent Effect,"30 µM, 30.03 µM",-22.09%
CC(C)N1CCCC1c1cc(CO)[nH]n1.O=CO (stereo not drawn),Percent Effect,"30.3 µM, […]",-7.818%
C[C@@H]1CN(CCOc2ccc(Cl)cc2)CC[C@@]1(O)C1CCOCC1,Percent Effect,"30 µM, 30.03 µM",-42.79%
Cc1cc(C)nc(N2CCc3ccc(OC(F)F)cc3C2)n1,Percent Effect,"30.3 µM, […]",70.84%
CN(C)CCn1c([C@@H]2CCCO2)cc2cccnc21.Cl,Percent Effect,"30.3 µM, […]",-17.47%
CCc1ncc2c(n1)CN(Cc1cccc3c1OCCO3)CC2,Percent Effect,"30 µM, 30.03 µM",-15.38%
Cc1nc(CN2CCO[C@H]3[C@H](OCC(=O)N(C)C)CC[C@@H]32)cs1.O=C(O)C(F)(F)F,Percent Effect,"30 µM, 30.03 µM",-32.64%
CCS(=O)(=O)c1ccccc1N1CCC(NC(=O)NC2CCCC2)CC1,Percent Effect,"30 µM, 30.03 µM",7.94%
COC(=O)CN1CC(c2nc(Cc3ccccc3)no2)C1.O=C(O)C(=O)O,Percent Effect,"30 µM, 30.03 µM",101%
CCC(=O)N1CCC2(CC1)CC(CC(=O)N(C)C)c1ccc(F)cc12 (stereo not drawn),Percent Effect,"30.3 µM, […]",-4.762%
O=C(C[C@@H]1COC[C@H]2CN(C(=O)c3cccnc3)C[C@@H]12)N1CCCC1.O=C(O)C(F)(F)F,Percent Effect,"30 µM, 30.03 µM",-25.13%
Cc1ccc(C)c(NC(=O)c2cc(S(=O)(=O)N3CCSCC3)c[nH]2)c1,Percent Effect,"30 µM, 30.03 µM",69.72%
CC1CN(C)c2ccccc2CN1CCn1cncn1 (stereo not drawn),Percent Effect,"30 µM, 30.03 µM",-41.9%
CCc1c(C)nc(-n2nc(C3CC3)cc2NC(C)=O)[nH]c1=O,Percent Effect,"30 µM, 30.03 µM",-1.646%
O=C1NCC2(CCCN(Cc3ccc(F)cc3)C2)Oc2ccccc21 (stereo not drawn),Percent Effect,"30.3 µM, […]",13.09%
O=C(O)c1cc(-c2ccn(CC3CC3)n2)n2ccccc12,Percent Effect,"30.3 µM, […]",-1.96%
Cc1cnc(CN(Cc2ccc(C#N)cc2F)C2CCN(C)C2)o1 (stereo not drawn),Percent Effect,"30 µM, 30.03 µM",-34.7%
c1cc(-c2n[nH]c(CNc3nnc(C4CC4)o3)n2)ccn1,Percent Effect,"30.3 µM, […]",0.7676%
CCCNc1cc(-c2c[nH]nc2C2CCN(C(=O)C3CCC3)C2)ccn1 (stereo not drawn),Percent Effect,"30.3 µM, […]",99.71%
CCC(C)N(Cc1ccsc1)C(=O)c1ccc2[nH]nnc2c1 (stereo not drawn),Percent Effect,"30 µM, 30.03 µM",2.149%
C/N=C1\c2cc3cc(OC)ccc3n2CCN1Cc1ccccc1.O=C(O)C(F)(F)F,Percent Effect,"30 µM, 30.03 µM",28.46%
Cc1nn(CCO)c(C)c1-c1cc(C(C)(C)C)nc(N)c1C#N,Percent Effect,"30.3 µM, […]",0.04143%
CN1CCO[C@@H]2CN(C(=O)Cc3cccs3)CC[C@@H]2C1.O=C(O)C(F)(F)F,Percent Effect,"30.3 µM, […]",-41.5%
Cc1ccc(C(=O)NCc2ccnc(C3CCCOC3)n2)s1 (stereo not drawn),Percent Effect,"30.3 µM, […]",49.43%
Cc1ccc(C(=O)N2C[C@@H](OCc3cccnc3)[C@H]3OCCC[C@@H]32)o1.O=C(O)C(F)(F)F,Percent Effect,"30 µM, 30.03 µM",5.646%
O=C(Cc1ccccc1F)N1CCCCC1c1ccn2ccnc2n1 (stereo not drawn),Percent Effect,"30.3 µM, […]",-17.08%
COc1ccccc1CN1CCN(CCN2CCOC2=O)CC1,Percent Effect,"30 µM, 30.03 µM",-64.53%
Cc1c(CN2CC[C@@H](N3CCC(O)CC3)[C@H](O)C2)[nH]c2ccc(Cl)cc12,Percent Effect,"30 µM, 30.03 µM",-14.51%
CN(C)CCn1c2c(ccc1=O)CC(NC(=O)NC1CCCC1)CC2.O=C(O)C(F)(F)F (stereo not drawn),Percent Effect,"30.3 µM, […]",-38.22%
